Many of the other results were omitted from the sample, so hits are more common in it than they were.
IDE exosite FP: displaces the probe from the exo-site of human IDE; P14735; purified IDE, FL-6b probe fluorescence polarization; active compounds read low; z-score at 20 µM; 17,000 tested, 6.3% active;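 active means z-score of -3 or lower, meaning strong loss of probe binding signal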;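 further: His-tagged human IDE residues 42-1019 made in E. coli with 30 nM FL-6b probe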
Target sequence (P14735 42-1019 limits assumed): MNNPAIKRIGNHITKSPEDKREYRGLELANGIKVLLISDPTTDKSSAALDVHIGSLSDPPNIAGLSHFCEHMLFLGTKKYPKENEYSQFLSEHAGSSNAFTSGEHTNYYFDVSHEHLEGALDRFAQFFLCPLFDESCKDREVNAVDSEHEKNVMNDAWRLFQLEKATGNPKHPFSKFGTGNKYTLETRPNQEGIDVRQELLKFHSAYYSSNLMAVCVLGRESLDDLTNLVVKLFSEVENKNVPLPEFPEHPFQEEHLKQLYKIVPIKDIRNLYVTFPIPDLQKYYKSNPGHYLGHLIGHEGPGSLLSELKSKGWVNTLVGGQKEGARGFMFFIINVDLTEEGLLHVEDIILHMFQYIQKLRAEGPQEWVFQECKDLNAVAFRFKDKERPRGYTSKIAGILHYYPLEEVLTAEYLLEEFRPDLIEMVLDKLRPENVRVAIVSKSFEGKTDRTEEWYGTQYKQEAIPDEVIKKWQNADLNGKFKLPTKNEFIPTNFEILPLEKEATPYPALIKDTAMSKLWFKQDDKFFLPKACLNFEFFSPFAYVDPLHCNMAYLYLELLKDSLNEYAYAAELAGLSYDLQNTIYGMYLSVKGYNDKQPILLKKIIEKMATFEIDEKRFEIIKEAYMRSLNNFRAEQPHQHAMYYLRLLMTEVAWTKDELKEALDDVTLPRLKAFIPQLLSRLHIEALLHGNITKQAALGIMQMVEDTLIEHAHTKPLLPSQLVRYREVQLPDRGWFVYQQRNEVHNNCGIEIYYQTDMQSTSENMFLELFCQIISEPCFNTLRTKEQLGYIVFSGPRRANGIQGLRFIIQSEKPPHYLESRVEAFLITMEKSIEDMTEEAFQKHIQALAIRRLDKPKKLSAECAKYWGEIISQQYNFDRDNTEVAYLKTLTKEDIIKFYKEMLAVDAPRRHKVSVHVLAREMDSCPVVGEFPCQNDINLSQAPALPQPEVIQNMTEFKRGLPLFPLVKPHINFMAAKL
Starred values were filed as active, the others as inactive.

SMILES	IDE exosite FP
C/C=C/c1ccc([C@@H]2[C@H](CO)N3CCCCN(C(=O)Nc4cc(F)ccc4F)C[C@@H]23)cc1	1.2
COc1cccc(NC(=O)Nc2ccc3c(c2)C(=O)N(C)C[C@@H](OC)[C@@H](C)CN(CC2CC2)[C@H](C)CO3)c1	-0.33
COCC(=O)NC[C@@H]1[C@H](c2ccccc2)[C@@H](CO)N1C(C)=O	1.9
O=S(=O)(Cc1ccccc1)N1CCCCN2[C@H](CO)[C@H](c3ccc(C#Cc4ccccc4)cc3)[C@H]2C1	4
CC(C)CC#Cc1ccc([C@@H]2[C@@H](CO)N3C(=O)CN(C(=O)Cc4ccccc4)C[C@@H]23)cc1	1.8
CN1CCCCN2[C@H](CO)[C@@H](c3ccc(C#Cc4ccccc4F)cc3)[C@H]2C1	-4.7*
O=C(Nc1ccccc1F)N1CCCCN2[C@H](C1)[C@H](c1ccc(C#Cc3ccccc3)cc1)[C@@H]2CO	-2.1
CCCC#Cc1ccc([C@H]2[C@H](CO)N3C(=O)CN(C(=O)CN4CCOCC4)C[C@@H]23)cc1	1.2
O=S(=O)(c1ccccc1F)N1CCCCN2[C@H](C1)[C@@H](c1ccc(-c3cncnc3)cc1)[C@@H]2CO	3.8
COc1ccccc1NC(=O)N1CCCCN2[C@H](CO)[C@H](c3ccc(-c4cccc(C)c4)cc3)[C@@H]2C1	-0.063
N#Cc1ccc(-c2ccc3c(c2)[C@H]2[C@H](CCN2C(=O)c2cccnc2)[C@@H](CO)N3)cc1	1.7
CCCC#Cc1ccc([C@@H]2[C@H](CO)N3C(=O)CN(C(=O)c4ccccn4)C[C@@H]23)cc1	-3.2*
CCS(=O)(=O)Nc1ccc2c(c1)C(=O)N(C)C[C@H](OC)[C@@H](C)CN(CC1CCCCC1)[C@H](C)CO2	-0.2
COc1ccc2c3c(n(C)c2c1)[C@@H](CO)N(Cc1cccnc1)CC31CCN(C(=O)NC(C)C)CC1	-5.9*
CN1C(=O)c2cc(NC(=O)Nc3ccccc3Cl)ccc2OC[C@@H]2O[C@@H](CC(=O)NCCCN3CCOCC3)CC[C@@H]21	-5.1*
COc1ccc(C#Cc2ccc([C@@H]3[C@@H](CO)N4CCCCN(C(=O)Nc5ccccc5F)C[C@H]34)cc2)cc1	1.8
COc1cccc(S(=O)(=O)N2[C@@H]3CNC[C@H]2C3c2ccc(/C=C/c3ccccc3)cc2)c1 (stereo partly drawn)	0.22
O=C(CC1CC1)N1CC(=O)N2[C@@H](CO)[C@@H](c3ccc(-c4ccccc4)cc3)[C@@H]2C1	-4.8*
C[C@@H]1CN([C@@H](C)CO)C(=O)c2ccccc2-c2ccccc2CO[C@@H]1CN(C)S(=O)(=O)c1cn(C)cn1	-0.27
COCC(=O)N1CCC2(CC1)CN(Cc1cc(F)ccc1F)[C@H](CO)c1c2c2ccc(OC)cc2n1C	-4*
O=C1CNC[C@@H]2[C@@H](c3ccc(-c4ccccc4F)cc3)[C@@H](CO)N12	-2.8
O=C(C1CCCC1)N1CC(=O)N2[C@@H](CO)[C@H](c3ccc(Br)cc3)[C@@H]2C1	2.4
Cc1ccccc1-c1ccc([C@@H]2[C@H]3CN(C(=O)c4cccnc4)CCCCN3[C@H]2CO)cc1	-7.3*
CCS(=O)(=O)N1CCCCN2[C@H](CO)[C@H](c3ccc(-c4ccccc4F)cc3)[C@H]2C1	-2.2
N#C[C@H]1N[C@H](CO)[C@@H]1c1ccc(-c2ccccc2F)cc1	-4.4*
SMILES	IDE exosite FP
CN(C)C(=O)C[C@@H]1C=C[C@@H](NC(=O)c2ccc(F)cc2)[C@H](CO)O1	2.3
COc1cccc(-c2ccc([C@@H]3[C@@H](CO)N4C(=O)CN(C(=O)C5CCOCC5)C[C@@H]34)cc2)c1	-5.8*
Cc1ccc(-c2ccc([C@@H]3[C@@H](CO)N4C(=O)CN(C(=O)c5ccncc5)C[C@H]34)cc2)cc1	-0.28
Cc1ccc(-c2ccc([C@H]3[C@H]4CN(C(=O)CN5CCOCC5)CC(=O)N4[C@H]3CO)cc2)cc1	0.4
C/C=C/c1ccc([C@H]2[C@@H](CO)N(C(=O)C3CCC3)[C@@H]2CNC(=O)CN(C)C)cc1	2.6
CN(C)C(=O)c1ccc(-c2ccc([C@@H]3[C@H]4CN(C(=O)C5CCC5)CC(=O)N4[C@H]3CO)cc2)cc1	3
CCS(=O)(=O)N1CCCCN2[C@H](CO)[C@@H](c3ccc(-c4ccccc4F)cc3)[C@H]2C1	1.9
CC(C)C#Cc1ccc([C@@H]2[C@H](CO)N3C(=O)CN(C(=O)c4ccccn4)C[C@@H]23)cc1	-0.085
N#C[C@@H]1N[C@@H](CO)[C@@H]1c1ccc(C#CC2CCCCC2)cc1	0.0046
CS(=O)(=O)Nc1ccc2c(c1)[C@H]1C[C@@H](CC(=O)NCCc3ccccc3)O[C@H](CO)[C@H]1O2	0.66
C[C@@H](O)C#Cc1ccc([C@@H]2[C@@H](CO)N3CCCCN(CC4CC4)C[C@H]23)cc1	3.8
C[C@@H]1CN([C@H](C)CO)C(=O)CCCn2nncc2CO[C@@H]1CN(C)C(=O)Nc1ccc(-c2cccs2)cc1	0.02
COCCNC(=O)C[C@H]1C[C@H]2c3cc(NC(=O)CN(C)C)ccc3O[C@H]2[C@H](CO)O1	-0.81
O=C(c1ccc(F)cc1)N1CCCCN2[C@H](CO)[C@H](c3ccc(/C=C/c4ccccc4)cc3)[C@H]2C1	-1.6
O=C(NC[C@H]1N[C@@H](CO)[C@H]1c1ccc(-c2ccc(F)cc2)cc1)c1ccccn1	5.7
O=C(C[C@H]1CC[C@@H]2[C@H](COC[C@H](O)CN2C(=O)c2cnccn2)O1)N1CCN(c2ccccc2)CC1	1.7
COCC#Cc1ccc([C@@H]2[C@@H](CO)N3CCCCN(C(=O)COC)C[C@H]23)cc1	1
CCNC(=O)c1cc2c(c(-c3cccc(-c4cccc(C(=O)N(C)C)c4)c3)n1)[C@@H](CCO)N([S@](=O)C(C)(C)C)C2	0.17
CCCC#Cc1ccc([C@@H]2[C@H](CO)N3CCCCN(CC4CCOCC4)C[C@@H]23)cc1	3.2
N#C[C@@H]1[C@@H](c2ccc(-c3ccccc3F)cc2)[C@H](CO)N1C(=O)C1CCOCC1	1.1
O=C(Nc1ccccc1F)N1CCCCN2[C@H](CO)[C@H](c3ccc(-c4cccnc4)cc3)[C@H]2C1	-0.4
COc1cccc(-c2ccc([C@H]3[C@H](CO)N4CCCCN(S(=O)(=O)c5cn(C)cn5)C[C@@H]34)cc2)c1	-0.35
CCS(=O)(=O)N[C@H]1CC[C@H](CC(=O)NCc2ccc(Cl)cc2)O[C@H]1CO	3.5
Cc1ccccc1-c1ccc([C@@H]2[C@@H](CO)N3CCCCN(S(=O)(=O)c4cn(C)cn4)C[C@H]23)cc1	-2.2
CC(=O)N1[C@H](CN(C)C(=O)C2CCC2)[C@@H](c2ccccc2)[C@@H]1CO	3
CCCC#Cc1ccc([C@@H]2[C@H]3CN(C(=O)NCCC)CC(=O)N3[C@H]2CO)cc1	1.6
Cc1ccccc1-c1ccc([C@@H]2[C@@H](CO)N3C(=O)CN(C(=O)Nc4ccc(F)cc4)C[C@@H]23)cc1	-11*
Cc1cccc(-c2ccc([C@H]3[C@H]4CN(C(=O)c5ccncc5)CCCCN4[C@H]3CO)cc2)c1	-3*
COc1ccc(-c2ccc([C@H]3[C@H]4CN(C(=O)NC(C)C)CCCCN4[C@H]3CO)cc2)cc1	-11*
